# Data as given in the supplement of paper PMC6555819.
# Tested on: VDR:RXRa (NR concentration 270 nM, RXRa partner concentration 90 nM)
# Assay: PBM binding z-score (relative to random genomic background probes); higher = stronger binding; sequences stand for … in GC…GCGATTGACAGCGTAGAATGAAGG
# Method: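 Protein-binding microarray (Agilent 4x180K custom design, double-stranded 60-nt probes: 5' GC cap, 34-nt variable region, 24-nt constant primer region; full probe sequence given). Purified or IVT nuclear receptor:RXRα heterodimers (3:1 NR:RXRα, mostly 270:90 nM) or homodimers were incubated for 1 h in PBS with 2% milk and no ligand, then detected with Alexa488 antibodies. Fluorescence from o1-orientation probes (~5 replicates averaged) was converted to z-scores against 500 random hg19 background probes. Variable regions are seed direct-repeat (DR0–DR5) sites, all their single-nucleotide variants and half-site ablations.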
row,Sequence,PBM binding z-score
1,GCAGACAGGTGAAATGCAGGTAACTCAGGGTGGC,-0.417
2,ATACCAAGGTGATCGTGAGGTCGTTGACACTAAC,3.35
3,TTATATAGGTAAATGCTAGGTGAAAGTCCGATCT,0.639
4,ATCTCTAGGTAACAACTTCAGTGAAAGAGAGGAC,0.366
5,CGAACTAGGTCATTGACAGCACAGTGAATAGTAA,2.15
6,GCTCGGAGGACTAGGTCAGAGCTTTGTCCGTAGA,-0.562
7,GCTAACAGGCCATTTGGGTCACTCAATGACGGGC,1.45
8,ATCTCTACGTAACAAGTTCAGTGAAAGAGAGGAC,1.38
9,AGAATGAGGTTAAGATCAGGGGAACAGAATACAT,1.33
10,GCTAGCAGGCCATTTGGGTCACTCATTGACGGGC,0.798
11,GCTCGGAGGACAAGATCAGAGCTTTGTCCGTAGA,-0.806
12,CCGACTGGGGCAGAAAGGTTACCAAACCATCCGG,0.877
13,CTCGATAGGTCGGTTGAGGTGAGTATACGGATAA,0.436
14,ATCGAAAGGTCGTGAGATGAGTATACAGAAAGGC,3.09
15,TCGCCTAGGTCATGCGGGCCAGTATAGTGTCGGC,3.04
16,ACTATTATTTGAGACGAGGGCAACCGATAGGTTG,1.1
17,AGTCAAAGTTCAGGACGAGGTAACGCAAAGCACG,2.89
18,CATAGTTGGTCAGGAGGTCACACACCGGATATGA,3.94
19,CAGCCTAGGTCAGGCCCAGTATAGGAGGAACGTT,-0.208
20,GATCGGAGGACAAGGTCAGAGCTTTGTCCGTAGA,1.44

row,Sequence,PBM binding z-score
1,GCAGACAGGTGAAACGCAGATAACTCAGGGTGGC,-0.407
2,GCTGCTAGGTCAGCTTGGTCAGCTAACGGGTACG,0.54
3,ATCTCTAGGTAAGACTTAGTTCAGTGAAGAACGC,0.582
4,ATATGTAGGTTAGCTGGGATCATTCAGACTAGGC,0.919
5,TCTTGTAGATTAATAGAGGTTAAGAAAGTGCGCT,2.11
6,TCGAGGAGGTTAGGGGCATTCAGAATGGCGTCGA,1.03
7,ACAGACCGGTGATGAAGGTAACTCAGGCTATCAT,-0.216
8,TCTGCTACGTCAACGATGGTCAGCTAATCTGCTA,-0.548
9,CGAACTAGGTCATCCAGGACAGGGAATACATTGA,4.1
10,ATCTCTAGGCAACCAAGTTCAGTGAATGCCGAAC,2.1
11,TGGAGTAGGTTAGTCGGGGCATTCAGCCAACATA,2.43
12,CTACCAAGGTGAGCAAGGTCGTTGATTACTATTC,5.03
13,GCTTCTAGGTCAGGTTGGTCAGCTAACGGGTACG,0.953
14,CAAACTAGGTCAAGGTCCAAGTCGGTTTGTGCCA,2.18
15,CATACAGGGTCAGCTAGGTCAGAGTAGGGACGGC,5.76
16,GGAACGAGGGCATTCGAGTTGATAGTATGGCGAT,4.13
17,ATCGAAAGGTCGTGAGGTGAGTATCCAGAAAGGC,3.39
18,AGAACGAGGGGACGCTGAGTTGATAGCAGAGTAG,0.464
19,TAGCCTAGGTCTTGCGGGCCAGTATAGTGTCGGC,-0.977
20,AGTCAAAGTTCACTAGGTAAGGTAAGATTCAGCT,3.96
